# Data taken from ChEMBL document CHEMBL3988442, “University of Dundee, Small-Polar-MMV Screening Library” (2021).
# Experiments:
# [1] = biological target: T1, Aspartate--tRNA(Asp/Asn) ligase (Mycobacterium tuberculosis (strain ATCC 25618 / H37Rv)) (UniProt P9WFW3); test: Assay for Asp RNA synthetase-1 from Mycobacterium tuberculosis; assay type: functional; design: scale not given: direction of the effect not stated beside the values; details: 30 µM; further: in the data most compounds retested in dose-response had high values
# T1 sequence (whole entry): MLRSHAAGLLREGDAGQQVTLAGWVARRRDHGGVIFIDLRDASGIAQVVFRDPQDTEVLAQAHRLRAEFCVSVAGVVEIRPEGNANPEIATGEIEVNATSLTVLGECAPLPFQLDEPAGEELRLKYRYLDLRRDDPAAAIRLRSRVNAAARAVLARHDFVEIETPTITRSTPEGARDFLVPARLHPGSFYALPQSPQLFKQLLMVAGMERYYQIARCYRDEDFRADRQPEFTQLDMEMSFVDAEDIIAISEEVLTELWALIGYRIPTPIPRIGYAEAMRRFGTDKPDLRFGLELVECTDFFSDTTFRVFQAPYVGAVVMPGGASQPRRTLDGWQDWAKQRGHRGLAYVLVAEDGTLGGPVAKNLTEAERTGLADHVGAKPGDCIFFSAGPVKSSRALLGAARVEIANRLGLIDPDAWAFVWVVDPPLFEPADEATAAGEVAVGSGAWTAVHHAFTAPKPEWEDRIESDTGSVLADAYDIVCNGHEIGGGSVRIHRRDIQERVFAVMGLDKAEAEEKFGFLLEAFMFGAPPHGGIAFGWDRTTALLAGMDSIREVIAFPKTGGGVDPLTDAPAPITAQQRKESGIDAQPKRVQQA
# [2] = biological target: Shiga toxin 2 (Escherichia coli O157:H7) (UniProt P09385+P09386); test: E. coli 0.157:H7 Shiga Toxin SOP - stx2 screening assay; assay type: functional; design: scale not given: direction of the effect not stated beside the values; details: 30 µM
smiles,measurement,setting,value
COc1cccc(C(=O)N2CCCC(C(=O)CCc3ccccc3)C2)c1 (stereo not drawn),Percent Effect,[1],4.2%
same,Percent Effect,[2],-7.01%
Cc1nc2n(n1)CC(NCc1cc(Cl)c3c(c1)OCCCO3)CC2 (stereo not drawn),Percent Effect,[1],6.55%
same,Percent Effect,[2],22.8%
Cn1nc(CNC(=O)C2CC2)cc1C1CC1,Percent Effect,[1],-2.99%
same,Percent Effect,[2],-14.8%
CS(=O)(=O)N1CCCN(C(=O)c2ccc(Cn3ccccc3=O)o2)CC1,Percent Effect,[1],1.66%
same,Percent Effect,[2],25%
CC(C)Cc1nc(OCC(=O)O)c(C#N)c2c1CCC2,Percent Effect,[1],0.639%
same,Percent Effect,[2],-5.61%
COCC(=O)N1CC[C@@H](N2CCOCC2)[C@@H]1Cc1ccccc1,Percent Effect,[1],9.38%
same,Percent Effect,[2],-28.8%
CNC(=O)Cc1ccc(NC(=O)NC(C)C(C)C)cc1 (stereo not drawn),Percent Effect,[1],-6.08%
same,Percent Effect,[2],-0.988%
Cn1cc(C(=O)N2CCCC(n3cccn3)C2)c2ccccc21 (stereo not drawn),Percent Effect,[1],-0.132%
same,Percent Effect,[2],-6.71%
CS(=O)(=O)NCC1CCCN(C(=O)COCC(F)(F)F)C1 (stereo not drawn),Percent Effect,[1],-4.43%
same,Percent Effect,[2],-24%
O=C(NCCN1CCNCC1)c1c(O)c2ccccc2[nH]c1=O,Percent Effect,[1],-0.319%
same,Percent Effect,[2],-77.4%
O=C(Cc1cccs1)N1CC[C@H]2[C@@H]1CCC(=O)N2c1cccnc1,Percent Effect,[1],-1.62%
same,Percent Effect,[2],-9.24%
Cn1c(CC2CCS(=O)(=O)C2)nnc1SCCOc1cccc(Cl)c1 (stereo not drawn),Percent Effect,[1],2.13%
same,Percent Effect,[2],-13%
Cc1cc(-c2cnc(NCc3cccnc3)nc2C(C)C)on1,Percent Effect,[1],6.13%
same,Percent Effect,[2],10.2%
COCC1c2c(cnn2CC2CC2)CCN1Cc1nccs1 (stereo not drawn),Percent Effect,[1],0.524%
same,Percent Effect,[2],-52.1%
CCc1nnc2n1CCN(C(=O)c1csc(-c3cnn(C)c3)n1)C2,Percent Effect,[1],0.836%
same,Percent Effect,[2],-15.8%
Cc1ccc([C@@H]2CN(S(=O)(=O)C(C)C)C[C@H]2N(C)C)cc1,Percent Effect,[1],0.183%
same,Percent Effect,[2],12.9%
Cc1ccc(CN2CCc3ncnc(-c4cccnc4)c3CC2)o1,Percent Effect,[1],4.98%
same,Percent Effect,[2],9.48%
CC(=O)Nc1nc(C(=O)N2CCCC(c3cc(C)[nH]n3)C2)cs1 (stereo not drawn),Percent Effect,[1],0.141%
same,Percent Effect,[2],-12.2%
CCc1ccsc1C(=O)N1CCN(C(=O)CC(F)(F)F)CC1,Percent Effect,[1],-0.116%
same,Percent Effect,[2],-16.6%
Cc1cnn(CC2CCCCN2C(=O)CN(C)C2CC2)c1 (stereo not drawn),Percent Effect,[1],2.98%
same,Percent Effect,[2],-50.8%
CCOCc1cccc(S(=O)(=O)N2CCSCC2)c1,Percent Effect,[1],-3.43%
same,Percent Effect,[2],-4.15%
COc1ccc(F)cc1S(=O)(=O)NCC(c1cccn1C)N(C)C (stereo not drawn),Percent Effect,[1],-5.43%
same,Percent Effect,[2],9.89%
CC(O)CN1CCN(Cc2csc(-c3ncccn3)n2)CC1 (stereo not drawn),Percent Effect,[1],2.19%
same,Percent Effect,[2],-19.8%
COc1c(C2CCCN2C(=O)c2cc(Cl)c[nH]2)c(C)nn1C (stereo not drawn),Percent Effect,[1],0.802%
same,Percent Effect,[2],-13%
Cn1c(CN2CCOC(c3nc(C(C)(C)C)n[nH]3)C2)nnc1C1CC1 (stereo not drawn),Percent Effect,[1],-5.04%
same,Percent Effect,[2],-21.1%
Cc1ccc2oc(C(=O)N3CCC(C(=O)N4CCCC4)CC3)cc2n1,Percent Effect,[1],1.57%
same,Percent Effect,[2],-16.4%
CN(C)C(=O)c1ccc2c(c1)N(C)C(CC(=O)NC(C)(C)CO)CO2 (stereo not drawn),Percent Effect,[1],1.87%
same,Percent Effect,[2],-25.6%
O=C1CC(c2cccnc2)C2(CCN(C(=O)c3ccncc3)CC2)N1 (stereo not drawn),Percent Effect,[1],-5.73%
same,Percent Effect,[2],7.39%
Cc1nc(NC(=O)CNC(=O)c2c(F)cccc2Cl)n[nH]1,Percent Effect,[1],6.53%
same,Percent Effect,[2],3.62%
Cc1ccc(C(=O)N2CCCC(C(=O)N3CCCCC3)C2)c(O)c1 (stereo not drawn),Percent Effect,[1],-0.062%
same,Percent Effect,[2],20.6%
CCOC(=O)NC(C(=O)NCc1ccc(N2CCCCC2)nc1)C(C)C (stereo not drawn),Percent Effect,[1],-3.06%
same,Percent Effect,[2],21.9%
Cc1nn(C)c(N2CCOCC2)c1CNCc1nccs1,Percent Effect,[1],-2.7%
same,Percent Effect,[2],28.1%
Cc1nn(C)c2c(=O)n(CC(=O)Nc3cc(Cl)cc(Cl)c3)nnc12,Percent Effect,[1],-7.23%
same,Percent Effect,[2],-36.8%
O=C(NCC1CC1)[C@H]1C[C@@H]2CCN(Cc3nccs3)C[C@@H]2O1,Percent Effect,[1],-3.13%
same,Percent Effect,[2],0.967%
Cc1cn(-c2ccccc2)nc1NS(=O)(=O)c1cccc(C(=O)O)c1,Percent Effect,[1],2.62%
same,Percent Effect,[2],-5.83%
CN(C)CCNC(=O)c1ccc(OC2CCN(S(C)(=O)=O)CC2)c(Cl)c1,Percent Effect,[1],1.85%
same,Percent Effect,[2],-25.9%
Cc1cn2c(n1)CCC(NC(=O)CCC(F)(F)F)C2 (stereo not drawn),Percent Effect,[1],-0.225%
same,Percent Effect,[2],5.05%
COc1cc(N2C[C@@H]3COC[C@]3(COc3cccnc3)C2)ncn1,Percent Effect,[1],-3.68%
same,Percent Effect,[2],-5.75%
COc1ccc(OC)c(-c2nc(CN(C)Cc3nncn3C)c(C)o2)c1,Percent Effect,[1],5.61%
same,Percent Effect,[2],-20.1%
Cc1cnn(C2CCCN(C(=O)c3ccnc(N(C)C)c3)C2)c1 (stereo not drawn),Percent Effect,[1],-5.57%
same,Percent Effect,[2],-16.8%
CN(CC1(O)CCCN(c2ccccn2)C1)C(=O)Cc1ccsc1 (stereo not drawn),Percent Effect,[1],1.53%
same,Percent Effect,[2],13.7%
CC(C)(C)C(=O)NCCC(=O)NC(C)(C)c1ccc2c(c1)OCCO2,Percent Effect,[1],1.41%
same,Percent Effect,[2],-2.07%
O=C(c1ccoc1)N1CCCn2cnc(COCC3CC3)c2C1,Percent Effect,[1],-5.91%
same,Percent Effect,[2],-6.53%
CCOCCCn1c(NC(=O)c2ccc(C)nc2)nc2ccccc21,Percent Effect,[1],-3.79%
same,Percent Effect,[2],14.9%
Fc1ccc(CN2CCO[C@H]3[C@H](OCCN4CCCC4)CC[C@@H]32)cc1,Percent Effect,[1],2.94%
same,Percent Effect,[2],-20.2%
O=C(NCCn1ccnc1)N1CCN(c2nccs2)CC1,Percent Effect,[1],2.45%
same,Percent Effect,[2],-47.2%
O=C(NCC1CC1)Nc1cnc2cc(Cl)ccc2c1O,Percent Effect,[1],-0.223%
same,Percent Effect,[2],-0.695%
Cc1ccc(CC(=O)NCCCNS(C)(=O)=O)cc1,Percent Effect,[1],2.46%
same,Percent Effect,[2],-16.3%
O=C(NCCNC(=O)c1scnc1Cl)c1ccccc1,Percent Effect,[1],2.84%
same,Percent Effect,[2],-34.6%
Cc1noc(C)c1C(=O)NCC(C)N(C)C (stereo not drawn),Percent Effect,[1],1.84%
same,Percent Effect,[2],30.6%
COc1ccc(NCc2nc(=O)n(CCC(C)C)[nH]2)cc1,Percent Effect,[1],-2.01%
same,Percent Effect,[2],5.42%
Cc1nc(CN2CCCC(N(C)CCc3cccs3)C2)no1 (stereo not drawn),Percent Effect,[1],-3.43%
same,Percent Effect,[2],25.8%
CN(Cc1nnc(C2CC2)n1C)C(=O)c1ccnc(OC2CCC2)c1,Percent Effect,[1],-0.39%
same,Percent Effect,[2],3.48%
CCN(CC)C(=O)CN(C)C1CCc2ccccc21 (stereo not drawn),Percent Effect,[1],-4.5%
same,Percent Effect,[2],14.4%
Cn1cc(CN2C[C@@H]3CN(Cc4ccoc4)CCO[C@@H]3C2)cn1,Percent Effect,[1],3.69%
same,Percent Effect,[2],-1.85%
COc1c(CNCc2cnn(C)c2)c(C(C)C)nn1C,Percent Effect,[1],-1.63%
same,Percent Effect,[2],6.94%
Cn1cccc1C(=O)N1CCCN(CCCc2ccccc2)CC1,Percent Effect,[1],0.0912%
same,Percent Effect,[2],-20.8%
Cc1noc(C)c1CNC(=O)N1CCC(C(O)c2ccccc2)CC1 (stereo not drawn),Percent Effect,[1],-2.1%
same,Percent Effect,[2],-19.9%
Cc1nccc(C2CN(Cc3cc[nH]n3)CCO2)n1 (stereo not drawn),Percent Effect,[1],-1.53%
same,Percent Effect,[2],2.02%
CCS(=O)(=O)N1Cc2nccn2CC(COc2cccnc2)C1 (stereo not drawn),Percent Effect,[1],-1.75%
same,Percent Effect,[2],-12.5%
CC(C)(C)OC(=O)N1CCCc2ccc(NCc3ncc[nH]3)cc21,Percent Effect,[1],5.68%
same,Percent Effect,[2],-52.5%
CNC(=O)c1cnc(/C=C/c2ccc(OC)c(O)c2)s1,Percent Effect,[1],1.65%
same,Percent Effect,[2],-56.5%
Cc1ccc(NC(=O)N2CCC(NC(=O)c3ccc(C)o3)CC2)cc1,Percent Effect,[1],-0.605%
same,Percent Effect,[2],25.3%
CCN(CC)C(CNS(=O)(=O)c1ccc(C(=O)NC)cc1)c1ccco1 (stereo not drawn),Percent Effect,[1],-2.1%
same,Percent Effect,[2],-17.4%
CN(Cc1ccsc1)C(=O)Nc1ccc(S(=O)(=O)N(C)C)cc1,Percent Effect,[1],0.428%
same,Percent Effect,[2],-3.75%
O=C1CC[C@H]2[C@H](CCN2C(=O)C2CCOCC2)N1Cc1ccncc1,Percent Effect,[1],-6.47%
same,Percent Effect,[2],-35.2%
CSc1nccn1-c1cccc(C(=O)NCC2CC2)c1,Percent Effect,[1],4.07%
same,Percent Effect,[2],32%
Cn1ncc2c1CCCC2NCc1ccc(Cl)s1 (stereo not drawn),Percent Effect,[1],-3.2%
same,Percent Effect,[2],28.8%
Cc1ccccc1Oc1ncccc1CNS(C)(=O)=O,Percent Effect,[1],-3.12%
same,Percent Effect,[2],-11.9%
Cc1cc(CN(C)C(=O)NC2CCCN(c3ncccn3)C2)no1 (stereo not drawn),Percent Effect,[1],-1.17%
same,Percent Effect,[2],33.3%
COCC1CN(C(=O)c2cccn2C)Cc2ncnn2C1 (stereo not drawn),Percent Effect,[1],12.6%
same,Percent Effect,[2],-34.6%
Cn1cc(N2CC3(CCN(S(=O)(=O)C4CC4)C3)CC2=O)cn1 (stereo not drawn),Percent Effect,[1],-0.32%
same,Percent Effect,[2],-17.6%
O=C(NCc1ccc(-n2cncn2)nc1)c1ccc2c(c1)CCO2,Percent Effect,[1],-1.77%
same,Percent Effect,[2],12.9%
Cc1cc2c(=O)n3c(nc2s1)CCN(C(=O)c1cnn(C)c1C)CC3,Percent Effect,[1],0.849%
same,Percent Effect,[2],5.44%
